High-throughput results (PubChem)
Shown are actives, neighbours in structure and some others; about 5% of the full set was active somewhere.
LmPK inhibitor: qHTS Assay for Inhibitors of Leishmania Mexicana Pyruvate Kinase (LmPK). hit rate 0.37% among 290,000. purified LmPK, Kinase-Glo ATP luminescence, 1 h. Q27686. Potency, µM (titrated, usually from 57.5 µM), inactives show top-dose activity change, negative = inhibition, hits mostly inhibitors; further: potency means the concentration at half of the fitted maximal effect
Target sequence (Q27686 whole entry, looked up): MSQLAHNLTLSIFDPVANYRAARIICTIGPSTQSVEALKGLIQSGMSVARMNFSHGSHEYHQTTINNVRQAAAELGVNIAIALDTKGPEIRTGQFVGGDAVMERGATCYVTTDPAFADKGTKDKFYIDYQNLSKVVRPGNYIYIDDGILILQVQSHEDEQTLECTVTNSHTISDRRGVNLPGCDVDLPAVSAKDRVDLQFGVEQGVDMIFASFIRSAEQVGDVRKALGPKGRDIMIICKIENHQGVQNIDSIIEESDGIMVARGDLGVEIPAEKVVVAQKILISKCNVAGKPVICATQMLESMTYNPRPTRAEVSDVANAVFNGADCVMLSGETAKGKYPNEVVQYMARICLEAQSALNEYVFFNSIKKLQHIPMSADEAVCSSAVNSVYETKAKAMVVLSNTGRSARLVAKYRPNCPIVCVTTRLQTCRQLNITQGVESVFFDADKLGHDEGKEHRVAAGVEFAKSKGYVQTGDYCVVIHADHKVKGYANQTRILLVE
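Screened at intermediate enzyme activity to detect both inhibitors and activators: LmPK at 0.1 nM, with a 0.5 nM enzyme column as activation reference. PEP 0.5 mM, ADP 0.1 mM; ATP detected by luminescence after 1 h.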
Vaccinia Venus: qHTS for Stage-Specific Inhibitors of Vaccinia Orthopoxvirus: Venus Reporter Primary qHTS; Potency, µM (series often up to 36.5 µM), for the others: top-dose activity change, negative = inhibition, actives largely listed as inhibitors; Vaccinia virus Venus reporter expression, fluorescence; hit rate 0.46% among 330,000; calls by dose curve; tested in A549 cells; further: potency means the concentration at half of the fitted maximal effect; nearly all actives have a fitted effect of over 30% in size
HCMV inh: qHTS Assay for inhibitors of the human cytomegalovirus (HCMV); HFF cells, HCMV-luciferase reporter, 72 h; stronger effect = lower value; activity change, negative = inhibition, % at 57.5 µM; hit rate 4.5% among 410,000; AID 1259415, 2018; in the data active means activity change below about -60%; inconclusive means no clear call, values can overlap the other calls; inactive means above about -39%
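Steps: HFFs plated, 16 h 37C; compounds added; HCMV-luciferase added to MOI 1 PFU/cell; 72 h 37C; OneGlo reagent, 5 min room temperature; luminescence read, normalized to controls.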
VACV mCherry inh: qHTS for Stage-Specific Inhibitors of Vaccinia Orthopoxvirus: mCherry Reporter Primary qHTS. Vaccinia virus mCherry reporter infection, fluorescence. Potency, µM (highest dose often 36.5 µM), without a hit: top-dose activity change, negative = inhibition, most hits filed as inhibitors. hit rate 0.63% among 310,000. AID 720579, 2013; calls by dose curve; tested in A549 cells; further: potency means the concentration at half of the fitted maximal effect; nearly all actives have a fitted effect of over 35% in size
TbPYK inhibitor: qHTS of Trypanosoma Brucei Inhibitors; TbPYK enzyme, Kinase-Glo Plus ATP luminescence, 45 min; Potency, µM (doses to about 76.8 µM), for inactives: at the top dose activity, negative = inhibition, most hits filed as inhibitors; hit rate 0.12% among 410,000; further: potency means the concentration at half of the fitted maximal effect; nearly all actives have a fitted effect of over 50% in size
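T. brucei PYK with substrate was exposed to pin-transferred compounds across a concentration series, then started with 130 uM ADP (final). After 45 min at room temperature, Kinase-Glo Plus luminescence was read, normalized and curve-fitted.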
Active calls of the source: *; i = inactive; ? = inconclusive; nt = no result given; [ ] = another dose, or the depositor's remark. Unless noted, the call rests on the fitted dose curve; in most records, active means well fitted curve in the direction sought with a large enough effect; inconclusive means small, poorly fitted or top-dose-only effect, or another doubt; inactive means no such curve, though single readings can be large; an effect the other way counts as inactive or inconclusive. On the % scale 0 is the no-effect control and ±100 the full control effect.

SMILES	LmPK inhibitor	Vaccinia Venus	HCMV inh	VACV mCherry inh	TbPYK inhibitor
O=c1cc(-c2ccccc2)[nH]c2ccc(F)cc12	6%	?	-62*	i	-2%
CNc1ncnc2c1ncn2[C@H]1CN(C2CCCC2)C[C@@H](CO)O1	nt	17%	-4	4%	-3%
COc1cc(S(=O)(=O)NCCc2c(C)[nH]c3ccccc23)c(C)cc1C	nt	-17%	-103*	-4%	0%
C/C(=N\NC(=O)c1cc(-c2cccnc2)nc2ccccc12)c1ccc(O)cc1O	1%	?	-94*	11µM*	-9%
COC(=O)N/N=C(\C)c1ccc(OC(F)F)cc1	6%	-14%	45	-19%	0%
CCOC(=O)c1sc2ccc(S(=O)(=O)N3CCCCC3)cc2c1N	6%	nt	?	nt	-11%
CCC(C)Nc1nc(N)c([N+](=O)[O-])c(N2CCCCCC2)n1 (stereo not given)	3%	-28%	-36	?	1%
CCCc1ccc(S(=O)(=O)NCC2CCCN2CC)cc1 (stereo not given)	-2%	-16%	-36	i	-1%
CN1/C(=C\C(=O)CSc2nnc(N)s2)C(C)(C)c2ccccc21	0%	-12%	?	-10%	-7%
COC(=O)c1c(NC(=O)CSc2ncnc3c2cnn3-c2ccccc2Cl)sc2c1CCCC2	1%	nt	-85*	nt	-4%
Cc1ccc(NC(=O)c2ccc(CSc3nnc(-c4ccncc4)n3C)cc2)cc1	9%	-9%	6	nt	-6%
O=C1C2(CCCC13COC(c1ccc(O)cc1)OC3)COC(c1ccc(O)cc1)OC2 (stereo not given)	-6%	0%[7.34 µM]	13	-4%[7.34 µM]	-7%
C=C(C)COc1ccc(-c2n[nH]c(C)c2-c2ccc(Br)cc2)c(O)c1	5%	?	-77*	?	10%
Fc1ccc(NC(=S)Nc2cccc3ccccc23)cc1	0%	nt	6	nt	-2%
CC1(C)CC(=O)C(C(c2ccc(F)cc2)C2C(=O)CC(C)(C)CC2=O)C(=O)C1	0%	-9%	-27	-13%	1%
Cn1c(=O)c2c(SCC(=O)Nc3ccc4c(c3)OCCO4)nc(CC(C)(C)C)nc2n(C)c1=O	0%	-6%	-64*	7%	0%
Cc1cc(NC(=O)c2ccc(Cn3cc([N+](=O)[O-])cn3)o2)no1	-11%	nt	?	nt	4%
COc1ccccc1-n1c(CNC(=O)c2ccc(S(=O)(=O)N3CCCCC3)cc2)n[nH]c1=S	-1%	1%	-70*	-7%	?
Cc1ccc(S(=O)(=O)C[C@@H]2OC[C@H](Cc3ccccc3)N2S(=O)(=O)c2ccc(C)cc2)cc1	nt	-19%	-61*	-27%	nt
CCC(=O)Nc1ccc(-c2ccc(N3CCC(C)CC3)nn2)cc1	-5%	nt	nt	nt	5%
C#CCN(C[C@@H]1[C@@H](OC(=O)Nc2cccs2)[C@@H](OC(=O)Nc2cccs2)Cn2c(=O)ccc(=O)n21)S(=O)(=O)c1ccc(C)cc1	nt	8.9µM*	-103*	?	-3%
N=c1c2c(n(Cc3ccc(F)cc3)c3c1CCC3)CCCC2	1%	-22%	-100*	-11%	8%
Cc1ccc(C(=O)Nc2cnc3ccccc3c2)cc1	?	-25%	-81*	-27%	3%
O=C(Nn1cnc2ccccc2c1=O)c1c(F)cccc1F	-4%	nt	0	nt	4%
CCc1nc2ccc(C(=O)Nc3ccc(OC)c(OC)c3)cn2c1N(C)Cc1ccc(OC)cc1	nt	-13%	50	-14%	6%
SMILES	LmPK inhibitor	Vaccinia Venus	HCMV inh	VACV mCherry inh	TbPYK inhibitor
O=C(O)c1cccnc1Nc1ccc(Cl)cc1	0%	24%	-72*	?	2%
COc1ccc(C(=O)c2cc(OC)c(OC)c(OC)c2)cc1OC	nt	?	-15	-24%	5%
Cc1ccc(NC(=O)c2cccc(NC3=NC4CS(=O)(=O)CC4S3)c2)cc1C (stereo not given)	0%	-2%	44	4%	-3%
O=C(Nc1cccnc1Cl)c1cccnc1Cl	-10%	5%	48	-14%	5%
CCOC(=O)c1sc2ccc(S(=O)(=O)N3CCOCC3)cc2c1N	-3%	nt	-62*	nt	8%
Cc1ccn2c(Nc3ccc(F)cc3)c(-c3ccccn3)nc2c1	nt	?	-10	?	4%
CCOC(=O)C1CCN(C(=O)c2ccc(OCC(=O)Nc3cccc(C(F)(F)F)c3)c(OC)c2)CC1	nt	-5%	-70*	-21%	3%
Cn1c(=O)oc2cc(S(=O)(=O)N3CCC(C(=O)N4CCN(c5ccc(F)cc5)CC4)CC3)ccc21	13%	nt	-61*	nt	2%
O=C(Cc1ccc(Br)cc1)Nc1cccc(-c2cn3c(n2)SCC3)c1	1%	-24%	-71*	-9%	7%
COCC(=O)OC/C(O)=C(\C#N)c1nc2ccccc2[nH]1	-6%	-16%	-99*	17%	3%
S=C(Nc1ccc(Cl)c(Cl)c1)NC1CCN(Cc2ccccc2)CC1	1%	14µM*	-78*	nt	19%
CN(C)c1ccc(C(=O)OCC(=O)NCCC2=CCCCC2)cc1	2%	-10%	-28	i	5%
O=C(Cc1ccccc1F)Nc1ccc2c(c1)CCC2	0%	-19%	-15	i	2%
O=C(COCc1cc(-c2cccs2)on1)Nc1cc(Cl)ccc1O	nt	-24%	-15	-17%	1%
CC(C)Cc1ccc(C(C)C(=O)Nc2cccnc2)cc1 (stereo not given)	3%	-18%	-78*	-21%	0%
O=C(CCCC(=O)OCC(Cl)=C(Cl)Cl)Nc1cccc(F)c1	-3%	nt	-4	nt	-5%
Cc1cccc(OCC(=O)Nc2ccc(C(=O)NCc3cccnc3)cc2)c1	0%	nt	nt	nt	nt
Cc1ccc(C)c(-c2nnc(NC(=O)c3ccc([N+](=O)[O-])o3)o2)c1	nt	?	-74*	?	-10%
COc1ccc(-c2nc3ccccc3n2Cc2ccc(C(C)C)cc2)cc1	nt	8%	-73*	3%	-1%
COC(=O)CNc1nc(OC)nc(N(C)C)n1	-1%	-28%	nt	nt	6%
Cc1cc(C)c(C(=O)CSc2n[nH]c(-c3ccncc3)n2)c(C)c1	-2%	-7%	-66*	-13%	-1%
COc1ccc(-n2cnnc2SC(C)c2nc3sc(C)c(C)c3c(=O)[nH]2)cc1 (stereo not given)	9%	nt	34	nt	nt
